The text below walks through data of PubChem BioAssay.

Active and inactive are the calls of the source.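 The calls were made as follows, unless noted: active = fluorescence slope higher than the sample average by over 3 SD (cut at about -0.22 in these data, passing the limit was not always enough); inactive = the rest.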

The inhibition is the relative decrease from the control value, in per cent.

A short description of experiment [1]: inhibitors of TNFa-induced NFkB p65 translocation, primary screen, imaging, HUVEC, MLSMR starter and 10KST1 sets (AID 438;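 active = inhibition above 20% together with a positive visual image hit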;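 also: compound added about 3h40 before a 20 min TNFalpha stimulation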;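 as to inhibition: signal is the nuclear over cytoplasmic p65 intensity ratio per well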). The conditions noted are these: HUVEC TNFa-induced p65 nuclear translocation; cell count: measured here: nuclei count (cytotoxicity indicator), at 2.08 µM; inhibition: at 2 µM, stronger effect = higher value, 0% TNFa-plus-vehicle, 100% no-TNFa wells.

Experiment [2] is described as follows: reduction of polyQ htt aggregates in cells – imaging, exon1htt(103Q)mCFP cells, high-content imaging, primary screen (AID 483;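 active = visual image review flags a hit and inhibition of aggregation exceeds 20%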;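 also: compound exposure lasted 3 days before fixation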;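 as to nuclei count: percent of the per-plate median nuclei count of sample wells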). The conditions noted are these: exon1htt(103Q)mCFP cell line, aggregate imaging, at 2 µM; inhibition of aggregation: stronger effect = higher value; nuclei count: measured here: cell count, toxicity.
Experiment [3] in a line: endothelial E-selectin expression blockers – imaging, HUVEC, immunofluorescence, MLSMR starter and 10KST1 sets, primary screen (AID 487;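 active = visually confirmed hit in the image check and inhibition above 20%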;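 as to inhibition: signal is fraction of cell area covered by stained E-selectin grains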;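 as to nuclei count: 100% = median nuclei count of all wells on the same plate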). The conditions noted are these: HUVEC TNFalpha-induced E-selectin immunofluorescence imaging, at 2 µM; inhibition: stronger effect = higher value; nuclei count: measured here: cell number, toxicity.
Experiment [4] deals with Voltage-gated potassium channel subunit beta-2 (Rattus norvegicus) (UniProt P62483). Kind of experiment: inhibitors of rat Kvbeta2 reductase activity – biochemical, NADPH fluorescence, primary screen (AID 622).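 Also: slope of raw intensity against log time taken from 70 to 1610 s.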 The conditions noted are these: recombinant KvBeta, 4-cyanobenzaldehyde reduction, at 10 µM, stronger effect = higher value.
Experiment [5] shares this target. Kind of experiment: enhancers of rat Kvbeta2 NADPH turnover – biochemical, NADPH fluorescence, primary screen (AID 623;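 active = NADPH fluorescence slope more negative than the mean of all samples by about 3 SD, 99.7% confidence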;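 also: fluorescence intensity change per second fitted from 20 to 320 s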). Conditions: Recombinant KvBeta, NADPH fluorescence decrease slope, 10 min; at 10 µM; stronger effect = lower value.
Experiment [6] concerns the target Alpha-2C adrenergic receptor (Homo sapiens) (UniProt P18825). Kind of experiment: compounds altering alpha2C-coupled GIRK flux – cell-based, HEK293 alpha2C/GIRK1/2, thallium flux, primary screen (AID 624;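 active = fluorescence slope after compound addition differing from the mean of all screened samples at 99.7% confidence, in either direction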;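 also: slope of fluorescence ratio to pre-addition baseline per second over 15 to 24 s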). The conditions noted are these: thallium flux BTC fluorescence, at 10 µM, actives lie on both sides.
Experiment [7] in a line: blockers of RIG-like receptor reporter activation – cell-based, Sendai virus stimulus, luciferase, 10K MLSCN set, TLR/RLR signaling modifier project, primary screen (AID 602276;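 active = inhibition at or above 50% at 10 µM; inactive = inhibition below 50%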;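 also: firefly luciferase from ISG56 promoter only with Renilla not read in this screen; 0% = Sendai virus plus DMSO and 100% = medium plus DMSO without virus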). Conditions: HEK293 RL24 IRF3 luciferase reporter, at 10 µM, stronger effect = higher value.
Experiment [8] is described as follows: TLR3 IRF3 reporter activation blockers – cell-based, poly I:C stimulus, luciferase, 10K MLSCN set, primary screen (AID 602277;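 active = inhibition of the reporter signal at or above 50%; inactive = inhibition below 50%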). Conditions: HEK293-TLR3 RL24 IRF3 luciferase reporter, at 10 µM, stronger effect = higher value. Background: A reporter such as luciferase makes a cellular process visible.

Sequence of Voltage-gated potassium channel subunit beta-2 (Rattus norvegicus) (P62483 whole entry, looked up): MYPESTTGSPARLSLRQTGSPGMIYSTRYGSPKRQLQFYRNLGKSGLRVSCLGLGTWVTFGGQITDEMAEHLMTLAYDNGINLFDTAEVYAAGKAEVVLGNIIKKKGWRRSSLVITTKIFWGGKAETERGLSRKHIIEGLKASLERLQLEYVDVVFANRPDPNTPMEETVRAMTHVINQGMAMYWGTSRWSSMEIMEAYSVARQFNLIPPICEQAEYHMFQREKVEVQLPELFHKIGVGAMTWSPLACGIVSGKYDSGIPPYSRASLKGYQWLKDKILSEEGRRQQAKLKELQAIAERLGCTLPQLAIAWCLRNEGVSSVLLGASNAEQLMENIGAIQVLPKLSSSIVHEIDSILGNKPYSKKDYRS
Sequence of Alpha-2C adrenergic receptor (Homo sapiens) (P18825 whole entry, looked up): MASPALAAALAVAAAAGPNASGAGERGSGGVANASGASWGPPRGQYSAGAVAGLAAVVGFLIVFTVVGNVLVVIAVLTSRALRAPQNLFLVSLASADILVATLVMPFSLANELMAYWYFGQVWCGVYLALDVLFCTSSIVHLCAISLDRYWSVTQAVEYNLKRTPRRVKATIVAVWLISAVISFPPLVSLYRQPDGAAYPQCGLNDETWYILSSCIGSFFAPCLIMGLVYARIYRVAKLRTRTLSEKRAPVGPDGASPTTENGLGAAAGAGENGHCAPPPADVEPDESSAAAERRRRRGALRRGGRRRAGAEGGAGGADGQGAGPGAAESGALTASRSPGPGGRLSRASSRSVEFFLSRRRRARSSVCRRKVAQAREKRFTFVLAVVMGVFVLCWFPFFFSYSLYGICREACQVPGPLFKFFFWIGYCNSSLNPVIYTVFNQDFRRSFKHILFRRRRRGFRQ

In the case of `c1ccc(CCn2nnnc2C(c2cccs2)N2CCOCC2)cc1` (stereo not given), in experiment [1], the cell count was 675. Moreover, the inhibition is -8.6% (inactive) in experiment [1], -74.9% (inactive) in experiment [3], 4.38% (inactive) in experiment [7] and 17.4% (inactive) in experiment [8]. The inhibition of aggregation in experiment [2] is -16% (inactive). The results for the nuclei count in experiment [2] and in experiment [3] were 124% and 106%, respectively. The fluorescence slope in experiment [4] is -0.488 (inactive). Moreover, the NADPH fluorescence slope in experiment [5] is -0.000173 (inactive). Also, the slope in experiment [6] is 0.00462 (inactive).

With `CCOC(=O)C1CCN(c2c(N3CCCCCC3)c(=O)c2=O)CC1`, in experiment [1], the cell count is 897. Moreover, the inhibition in experiment [1] is -0.9% (inactive); in experiment [3], -84.4% (inactive); in experiment [7], 8.92% (inactive); in experiment [8], 28.8% (inactive). Besides, in experiment [2], the inhibition of aggregation is -6.8% (inactive). In addition, the nuclei count in experiment [2] was found to be 98.7%; in experiment [3], 112%. In experiment [4], the fluorescence slope is -0.581 (inactive). For the same compound, the NADPH fluorescence slope in experiment [5] is -4.7e-05 (inactive). The slope in experiment [6] was 0.0057 (inactive).

On to `Cc1cc2n(n1)C(c1ccccc1)Nc1ccccc1-2` (stereo not given), for which, in experiment [1], the cell count worked out at 410. The inhibition in experiment [1] was -1.3% (inactive); in experiment [3] it was -13.2% (inactive); in experiment [7] it was -11.9% (inactive); in experiment [8], -26.7% (inactive). For the same compound, the inhibition of aggregation in experiment [2] is -2.5% (inactive). In addition, the nuclei count in experiment [2] came to 101%; in experiment [3] it was 119%. Besides, in experiment [4], the fluorescence slope was -0.512 (inactive). Further, the NADPH fluorescence slope in experiment [5] was -3.7e-05 (inactive). Moreover, the slope in experiment [6] was 0.00459 (inactive).

For `Cc1nc2ccccc2c2oc(C(=O)NCCCN3CCCC3=O)cc12`, in experiment [1], the cell count turned out to be 472. The inhibition was 1.3% (inactive) in experiment [1], -36.2% (inactive) in experiment [3], 10.3% (inactive) in experiment [7] and 7.6% (inactive) in experiment [8]. Moreover, in experiment [2], the inhibition of aggregation is -37.4% (inactive). In addition, the nuclei count came out at 76% in experiment [2] and 106% in experiment [3]. In experiment [4], the fluorescence slope was -0.527 (inactive). In addition, the NADPH fluorescence slope in experiment [5] is -2e-05 (inactive). In addition, the slope in experiment [6] was 0.00837 (inactive).

For the compound `CCOC(=O)C1=C(c2ccccc2)NC(=O)NC1c1ccc(N(C)C)cc1` (stereo not given), the cell count in experiment [1] came out at 363. Moreover, the inhibition was -0.5% (inactive) in experiment [1], -131% (inactive) in experiment [3], 12.6% (inactive) in experiment [7] and 29.3% (inactive) in experiment [8]. The inhibition of aggregation in experiment [2] was 14.6% (inactive). The nuclei count in experiment [2] turned out to be 86.7%; in experiment [3], 118%. In addition, the fluorescence slope in experiment [4] was -0.439 (inactive). Further, the NADPH fluorescence slope in experiment [5] is -4.5e-05 (inactive). Further, in experiment [6], the slope is 0.00395 (inactive).

With `CCc1ccccc1NC(=O)CCc1nc(-c2ccc(C)cc2)no1`, the cell count in experiment [1] amounted to 415. For the same compound, the inhibition in experiment [1] is -1% (inactive); in experiment [3], 14.1% (inactive); in experiment [7], 14.1% (inactive); in experiment [8], 47.2% (inactive). In addition, in experiment [2], the inhibition of aggregation is -4% (inactive). Moreover, the figures for the nuclei count in experiment [2] and in experiment [3] were 103% and 86.3%, respectively. Besides, in experiment [4], the fluorescence slope was -0.299 (inactive). Also, in experiment [5], the NADPH fluorescence slope is 1.2e-05 (inactive). In addition, the slope in experiment [6] is 0.00374 (inactive).

For the compound `COc1cc2c(N3CCOCC3)cc(O)c(CC(=O)Nc3ccccc3)c2cc1OC`, the cell count in experiment [1] is 217. Further, the inhibition is 2.5% (inactive) in experiment [1], -63.7% (inactive) in experiment [3], -3.63% (inactive) in experiment [7] and 7.05% (inactive) in experiment [8]. In addition, the inhibition of aggregation in experiment [2] is 0.7% (inactive). The nuclei count in experiment [2] came to 107%; in experiment [3], 101%. In addition, the fluorescence slope in experiment [4] is -0.344 (inactive). Further, the NADPH fluorescence slope in experiment [5] was -3.7e-06 (inactive). Also, the slope in experiment [6] is 0.00641 (inactive).

As to `c1ccc(-c2cc(N3CCCCC3)ncn2)cc1`, in experiment [1], the cell count is 327. For the same compound, the inhibition in experiment [1] was 0.7% (inactive); in experiment [3], -109% (inactive); in experiment [7] it was -37.6% (inactive); in experiment [8], -113% (inactive). In experiment [2], the inhibition of aggregation was -3.9% (inactive). Besides, the nuclei count is 101% in experiment [2] and 112% in experiment [3]. Besides, in experiment [4], the fluorescence slope is -0.485 (inactive). In experiment [5], the NADPH fluorescence slope is -4.6e-05 (inactive). Besides, in experiment [6], the slope was 0.00423 (inactive).

For `CCCc1cc(=O)oc2c(C)c3occ(C)c3cc12`, in experiment [1], the cell count is 486. The inhibition in experiment [1] is 2.1% (inactive); in experiment [3] it was -11.9% (inactive); in experiment [7], 2.73% (inactive); in experiment [8] it was 6.19% (inactive). In experiment [2], the inhibition of aggregation is -5.5% (inactive). The nuclei count was found to be 99.6% in experiment [2] and 109% in experiment [3]. For the same compound, the fluorescence slope in experiment [4] was -0.57 (inactive). Moreover, in experiment [5], the NADPH fluorescence slope is -4.7e-05 (inactive). Moreover, the slope in experiment [6] is 0.00609 (inactive).

On to `CCC1Oc2ccc(C)cc2N(CC(=O)N(Cc2cccnc2)Cc2ccc(C)o2)C1=O` (stereo not given), for which, in experiment [1], the cell count stood at 685. The inhibition was -5.5% (inactive) in experiment [1], -9.6% (inactive) in experiment [3], 17.7% (inactive) in experiment [7] and 24.3% (inactive) in experiment [8]. For the same compound, in experiment [2], the inhibition of aggregation was 13.1% (inactive). Further, the nuclei count in experiment [2] amounted to 93.4%; in experiment [3] it was 103%. For the same compound, in experiment [4], the fluorescence slope was -0.599 (inactive). For the same compound, the NADPH fluorescence slope in experiment [5] is -5e-05 (inactive). In addition, the slope in experiment [6] is 0.00383 (inactive).
